Measurements published in PubChem BioAssay (NCATS).
Records with an inconclusive call do not appear. Values without a mark were called inactive. The source made the active and inactive calls. The call rests on the fitted dose curve; in most records, active means well fitted inhibition curve with a large enough effect; inconclusive means small, poorly fitted or top-dose-only effect; inactive means flat fitted curve, though single readings scatter.
Potency means the concentration at half of the fitted maximal effect.

The compounds below were run on ICS (assay: qHTS profiling for inhibitors of Plasmodium falciparum proliferation (AID 504749; further: nearly all actives have a fitted effect of over 60% in size;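 on activity, negative = inhibition: 0% = DMSO vehicle and full inhibition = artemisinin control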)). Details: P. falciparum in erythrocytes, SYBR Green DNA, 72 h; series mostly up to 28.7 µM; activity, negative = inhibition: at the top concentration.
Outline: (§1)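 SYBR Green fluorescence of parasite DNA, read after lysis and overnight dark incubation, measured growth over 72 h in erythrocyte culture at 0.3% parasitemia and 2.5% hematocrit. Data normalised to DMSO and 0.29 uM artemisinin, with plate-drift correction.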
With `O=S(c1cc(Cl)cc(Cl)c1O)c1cc(Cl)cc(Cl)c1O` the “activity, negative = inhibition” value was -67%.
`Cc1ccc2c(Br)cc(Br)c(O)c2n1` was tested, and the Potency was 11.2 µM (active).
In the case of `Cc1cc2c(OCC(CNC(C)(C)C)OC(=O)c3ccccc3)cccc2[nH]1` (centres undefined), the Potency is reported as 8.91 µM (active).
`Cc1cccc(C)c1NC(=O)CN1CCCCCC1` was tested, and the “activity, negative = inhibition” value was 4.23%.
In the case of `CC(=O)NCCCCCC(=O)O`, the “activity, negative = inhibition” value is reported as 1.72%.
`CCc1ccc(C(=O)C(C)CN2CCCCC2)cc1` (centres undefined) was tested, and the “activity, negative = inhibition” value was -17.9%.
`COc1ccc2c(c1)c1c3n2CCN(C)C3=NCC1` was tested, and the “activity, negative = inhibition” value was -2.92%.

What follows are compounds tested on JCK in the same assay as above. Details: P. falciparum in erythrocytes, SYBR Green DNA, 72 h; series mostly up to 28.7 µM; activity, negative = inhibition: at the top concentration.
Outline: as §1
For `COc1cc(O)c(C(=O)c2ccccc2)cc1S(=O)(=O)O`, the “activity, negative = inhibition” value was -22.6%.
For `C[N+]1(C)CCC(=C(c2ccccc2)c2ccccc2)CC1`, the “activity, negative = inhibition” value was 5.53% [at 12.8 µM].
In the case of `CCC(CC)(CC(=O)Nc1cccc(/C=C/c2nc(C3CCC3)cs2)c1)C(=O)O`, the “activity, negative = inhibition” value is reported as -14%.
In the case of `CN1CCN(C2=Nc3cc(F)ccc3Cc3ccccc32)CC1`, the “activity, negative = inhibition” value is reported as -6.79%.
`COc1ccc(C(=O)c2ccccc2)c(O)c1` was tested, and the “activity, negative = inhibition” value was -6.92%.
For `NCc1ccccc1Sc1ccccc1CO`, the “activity, negative = inhibition” value was -4.66%.
`C#C[C@]1(OC(C)=O)CC[C@H]2[C@@H]3CCC4=C/C(=N/O)CC[C@@H]4[C@H]3CC[C@@]21CC` was tested, and the “activity, negative = inhibition” value was 4.94%.
For `CN(C)CCN1C(=O)c2ccccc2N(C)c2ccccc21`, the “activity, negative = inhibition” value was -26.5%.
`COc1cc([C@H]2Oc3cc([C@H]4Oc5cc(O)cc(O)c5C(=O)[C@@H]4O)ccc3O[C@@H]2CO)ccc1O` was tested, and the “activity, negative = inhibition” value was 9.65%.
`O=[N+]([O-])c1cccc(S(=O)(=O)NCCNS(=O)(=O)c2cccc([N+](=O)[O-])c2)c1` was tested, and the “activity, negative = inhibition” value was -17%.
For `Cc1ncc(CO)c(C=O)c1O`, the “activity, negative = inhibition” value was 22.3%.
For `CC(C)[N+](C)(C)CC(O)COc1cccc2ccccc12` (centres undefined), the “activity, negative = inhibition” value was -23.5%.
